Assay outcomes: PubChem, several laboratories
A selection: hits, their analogues and other compounds. The true share with any hit is near 3.6%.
VHR inh abs: DUSP3 (human) phosphatase inhibition | P51452 | inhibition, % at 13.3 µM | recombinant VHR phosphatase, pNPP absorbance | 290,000 tested, 0.52% active; in the data active means inhibition above about 50%
Target sequence (P51452 whole entry, looked up): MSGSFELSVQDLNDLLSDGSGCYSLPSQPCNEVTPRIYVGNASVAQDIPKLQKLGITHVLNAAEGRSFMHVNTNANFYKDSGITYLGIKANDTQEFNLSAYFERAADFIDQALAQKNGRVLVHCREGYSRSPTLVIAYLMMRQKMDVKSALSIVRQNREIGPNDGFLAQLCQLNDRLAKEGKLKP
Mtb hypoxia rep: reduces hypoxia-regulated biosensor signal in M. tuberculosis | M. tuberculosis hypoxia-regulated fluorescent reporter, fluorescence | fluorescence inhibition, % (no concentration beside the values) | 300,000 tested, 0.1% active; in the data active means fluorescence inhibition mostly above about 23%, no sharp cut-off; inactive means mostly below about 17%
Mtb bLac sens: beta-lactam sensitization of Mtb H37Rv; inhibition, % at 25 µM; 330,000 tested, 0.27% active; M. tuberculosis H37Rv growth with meropenem, percent inhibition; AID 434955; call rule not given here;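 further: growth measured after seven days incubation then overnight dye step; 0% = bacteria only wells and 100% = bacteria with antibiotic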
FBA Mtb inh: Mtb fructose-bisphosphate aldolase inhibition | P9WQA3 | purified M. tuberculosis FBA, fluorescence read-out | inhibition, % at 1 µM | 360,000 tested, 2.3% active | AID 588726; in the data active means inhibition above about 27%;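 further: 0% = vehicle and 100% = reference inhibitor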
Target sequence (P9WQA3 whole entry, looked up): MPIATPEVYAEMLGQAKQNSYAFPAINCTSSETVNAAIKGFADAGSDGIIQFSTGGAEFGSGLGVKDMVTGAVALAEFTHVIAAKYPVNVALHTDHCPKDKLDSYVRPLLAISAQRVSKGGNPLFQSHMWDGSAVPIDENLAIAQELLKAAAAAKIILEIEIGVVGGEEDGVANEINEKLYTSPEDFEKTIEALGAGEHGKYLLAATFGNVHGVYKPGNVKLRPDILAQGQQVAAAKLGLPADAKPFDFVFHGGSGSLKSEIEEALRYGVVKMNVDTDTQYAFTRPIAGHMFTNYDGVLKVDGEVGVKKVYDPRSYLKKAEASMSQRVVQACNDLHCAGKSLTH
GDH-TPI counter: counter-screen for M. tuberculosis FBA inhibitors: GDH-TPI coupled enzymes; inhibition, % at 4.8 µM; GDH-TPI coupled enzyme counterscreen, NADH absorbance; AID 588335; 360,000 tested, 1.2% active; in the data active means inhibition above about 30%;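 further: 0% = DMSO wells and 100% = wells lacking the enzyme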
The depositor's hits bear a star; . = no result given; + = active, no number.

SMILES	VHR inh abs	Mtb hypoxia rep	Mtb bLac sens	FBA Mtb inh	GDH-TPI counter
CC(C)(C)OC(=O)CC1CC=CCC(CC(=O)NCCO)C(=O)NC(C(C)(C)C)COC1=O (configuration not stated)	.	9.2	.	.	.
Cc1cc(C(=O)Nc2cc(Br)ccc2O)on1	53.0*	-2.8	7.2	-3.4	14.5
CC(CN1CCC(Cc2ccccc2)CC1)C(O)c1ccc(O)cc1 (configuration not stated)	.	4.8	.	.	.
COc1ccc(C(=O)Nc2ccc(-c3ccc(C)o3)cc2)cc1S(=O)(=O)N1CCOCC1	-4.6	-4.6	1.0	2.2	37.9*
COc1ccc(C(=O)NC2CCN(S(=O)(=O)c3ccc(F)cc3)CC2)cc1	21.9	-3.0	-6.0	3.7	-1.5
Cc1ccsc1C(=O)NCc1ccc(Cl)cc1	.	19.8	-5.3	0.9	1.6
CN(C)N1C(=O)/C(=C/c2ccco2)SC1=Nc1ccccc1	.	-9.0	-4.1	4.7	40.1*
C[N+](C)(C)c1ccc(/C=N/Nc2nc(Cl)c(C#N)c(Cl)c2Cl)cc1	-7.5	.	63.0	-4.8	37.5*
COc1ccc(C(=O)COc2ccc3ccc(=O)oc3c2)cc1	3.5	9.9	0.9	12.3	16.9
C=CCCC(Cc1ccc(F)cc1)C(=O)OCC(NC(=O)C(CC=C)CC(=O)NCCO)c1ccccc1 (configuration not stated)	.	21.0	.	.	.
CC(NC(=O)c1nc[nH]c1C(=O)NCC(=O)OC(C)(C)C)C(=O)OC(C)(C)C (configuration not stated)	.	0.4	.	.	.
Cc1ccc(Cl)c2c(N=Nc3ccccc3)c(O)[nH]c12	51.5*	1.3	1.5	2.6	10.8
CC/C(=N\NC(=O)Cc1ccc(Br)cc1)c1cccs1	50.2*	.	-4.6	0.9	-5.2
COc1ccc(C2C3C(=O)N(C(C)(C)C)C(=O)C3[C@]3(Cc4ccc(Cl)cc4)C(=O)N(c4ccc(C)cc4)C(=O)N23)cc1 (some centres not stated)	.	-4.2	.	.	.
CC(C)n1c(O)c(C=NCc2ccccc2)c(=O)[nH]c1=S	6.1	7.9	9.4	-4.3	39.9*
CCCCn1c(N)c(C(=O)OCC2CCCO2)c2nc3ccccc3nc21 (configuration not stated)	-4.0	-8.0	26.1	+	17.9
CC(=O)Nc1nc2ccc(S(=O)(=O)N3CCCC3)cc2s1	2.3	13.4	2.1	0.3	3.1
CC1(C)CC(=O)/C(=N/Nc2ccc(Cl)cc2)CO1	0.9	.	91.1	-2.4	31.2*
N#C/C(=C/c1ccc(N2CCOCC2)o1)c1nc2ccccc2[nH]1	52.9*	.	35.3	-21.9	-4.1
O=C(NCCN1C(=O)S/C(=C\c2ccc(Cl)cc2)C1=O)C1=COCCO1	.	-3.8	-0.9	-0.4	-0.9
Cc1ccccc1NC(=O)CSc1ccc(-c2ccccn2)nn1	7.4	39.5*	94.1	0.1	-1.0
CCOc1ccccc1N(C)C(=O)c1cn(C)c(=O)c2ccccc12	50.7*	9.3	4.3	2.5	1.3
NC(Cc1nc(-c2ccc(Br)cc2)cs1)=NO	.	2.9	.	.	.
COc1ccc(NC(=S)NNc2ccc(S(=O)(=O)Nc3ccccc3C(=O)O)cc2[N+](=O)[O-])cc1	25.0	10.9	-8.0	-3.9	40.5*
COc1cc(/C=N/NC(=O)C2C3CCCCC32C)cc(Br)c1O (configuration not stated)	1.2	.	14.3	13.6	50.7*
SMILES	VHR inh abs	Mtb hypoxia rep	Mtb bLac sens	FBA Mtb inh	GDH-TPI counter
COc1ccc(/C=C/C(=O)Nc2nc(C)c(C(=O)N(C)C)s2)cc1	-4.1	7.7	-2.5	-2.7	41.6*
Cc1ccc(Nc2c(-c3ccc(N4CCOCC4)cc3)nc3ncccn23)cc1	-7.3	-2.5	9.5	2.8	31.0*
O=c1ccc2cc(O[C@@H]3O[C@H](CO)[C@@H](O)[C@H](O)[C@H]3O)c(O)cc2o1	.	.	.	+	18.1
CCOC(=O)CNC(=O)c1sc(NC(=O)/C=C/c2ccccc2)nc1C	3.3	-1.7	-6.0	5.0	32.5*
CN(C)CCCNc1c2ccccc2nc2ccccc12	23.9	8.8	6.1	177.0*	7.1
CCCCc1ccc(NC=C2C(=O)OC3(CCCCC3)OC2=O)cc1	6.5	2.8	97.2	1.3	0.3
O=C(NN=Cc1c[nH]c2ccccc12)c1ccc2c(c1)OCCO2	.	5.0	.	.	.
Cc1ccc(C(=O)c2no[n+]([O-])c2C(=O)c2ccc(C)cc2)cc1	54.3*	7.3	-2.7	3.2	12.4
COC(=O)Cc1c(C)c2ccc(OCC(=O)c3ccc(OC)c(OC)c3)cc2oc1=O	-4.7	-0.8	-0.4	.	.
C[C@H]1CN([C@@H](C)CO)C(=O)c2cc(Br)cnc2O[C@@H]1CN(C)C(=O)NC1CCCCC1	.	.	.	-1.4	8.2
COc1ccc(C(=O)N/C(=C/c2cccs2)C(=O)NN)cc1OC	9.3	-0.4	4.7	1.7	11.5
Cc1cc(C(=O)N/N=C/c2cccn2C)no1	-5.3	.	2.8	-0.4	31.0*
Cc1cc(OCC(=O)N2CCC(C(=O)O)CC2)c2c(C)cc(=O)oc2c1	12.5	.	-2.2	130.1*	5.6
NC(=NN=Cc1ccc([N+](=O)[O-])cc1)c1nonc1N	.	-2.1	.	.	.
COc1ccc(C(N)=NOC(=O)C=Cc2ccccc2)cc1	.	-1.4	.	.	.
CC12CCC(CC1=N/N=C1/NC(=O)/C(=C\c3cccc(Br)c3)S1)C2(C)C (configuration not stated)	.	-7.6	.	.	.
O=C(O)c1ccc(C=NNC(=O)c2cc(-c3cccs3)nc3ccccc23)cc1	.	13.8	.	.	.
N#Cc1c(N2CCCC2)nc(N)c2c(N)nc(N3CCCC3)cc12	65.7	6.6	4.8	17.9	20.7
CC1=N/C(=C\c2ccc(OC(C)C)cc2)C(=O)N1c1ccc(C(=O)O)cc1	2.1	7.5	40.3	1.2	33.5*
COCCCNC(=O)/C(C#N)=C/c1c(N2CCN(c3ccc(OC)cc3)CC2)nc2c(C)cccn2c1=O	.	1.5	32.2	8.9	9.2
O=C(NC1CCN(S(=O)(=O)c2ccc(F)cc2)CC1)c1ccc(F)cc1	55.7*	-3.3	-8.2	1.5	-3.9
O=C(NN=Cc1ccncc1)c1cccc([N+](=O)[O-])c1	.	-2.7	.	.	.
O=C(O)c1ccccc1NS(=O)(=O)c1ccc(NN=Cc2ccccc2F)c([N+](=O)[O-])c1	.	6.2	-3.1	-0.8	31.6*
NC1=NC(=O)/C(=C\c2ccc(O)c([N+](=O)[O-])c2)S1	19.0	56.0*	47.2	-12.5	23.8
CCc1cc(=O)oc2c(CN3CCN(C)CC3)c(O)ccc12	.	10.1	-4.2	+	18.4
SMILES	VHR inh abs	Mtb hypoxia rep	Mtb bLac sens	FBA Mtb inh	GDH-TPI counter
CC(Oc1ccc(Cl)cc1Cl)C(=O)NCCN1CCOCC1 (configuration not stated)	8.2	-1.4	-3.6	-1.6	1.2
ON=CCc1[nH]c2ccccc2c1-c1ccccc1	.	6.7	.	.	.
COc1ccc(-c2nc(CS(=O)CC(=O)NC(C)CCc3ccccc3)c(C)o2)cc1OC (configuration not stated)	29.8	9.8	7.0	6.0	-0.4
N#Cc1c(-c2ccc(Cl)cc2)c2c([nH]c1=O)-c1ccccc1OC2	19.4	-10.2	5.1	183.8*	21.1
COc1ccc(/C=C2\SC(N)=NC2=O)cc1Br	7.4	0.9	6.8	-6.7	31.3*
Cc1ccccc1N1CCN(CC(=O)Nc2nc(C)c(C(=O)N(C)C)s2)CC1	-0.7	9.2	-5.4	-1.4	12.2
